Assay results from PubChem BioAssay (NCATS).
Results filed as inconclusive are left out. Activity calls are given as the source filed them. Calls come from the whole dose curve; as a rule, active = well fitted inhibition curve with a large enough effect; inconclusive = small, poorly fitted or top-dose-only effect; inactive = flat fitted curve, though single readings scatter.

What was measured:
[1] = qHTS profiling for inhibitors of Plasmodium falciparum proliferation (AID 504749);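 note: 0% = DMSO vehicle and full inhibition = artemisinin control; nearly all actives have a fitted effect of over 60% in size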; details: P. falciparum in erythrocytes, SYBR Green DNA, 72 h
In short: (§1)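 In a 72 h erythrocytic culture (37 C, humidified, 5% CO2) at 2.5% hematocrit and 0.3% starting parasitemia, compounds were tested; SYBR Green I in detergent lysis buffer stained parasite DNA overnight.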

3D7 = test: as above; details: P. falciparum in erythrocytes, SYBR Green DNA, 72 h; series mostly up to 28.7 µM
In short: as §1

7G8 = test: as above; details: P. falciparum in erythrocytes, SYBR Green DNA, 72 h; series mostly up to 28.7 µM
In short: as §1

AA1029 = test: as above; details: P. falciparum in erythrocytes, SYBR Green DNA, 72 h; series mostly up to 28.7 µM
In short: as §1

AS120 = test: as above; details: P. falciparum in erythrocytes, SYBR Green DNA, 72 h; series mostly up to 28.7 µM
In short: as §1

ATS189 = test: as above; details: P. falciparum in erythrocytes, SYBR Green DNA, 72 h; series mostly up to 28.7 µM
In short: as §1

ATS95 = test: as above; details: P. falciparum in erythrocytes, SYBR Green DNA, 72 h; series mostly up to 28.7 µM
In short: as §1

C2A = test: as above; details: P. falciparum in erythrocytes, SYBR Green DNA, 72 h; series mostly up to 28.7 µM
In short: as §1

CP185 = test: as above; details: P. falciparum in erythrocytes, SYBR Green DNA, 72 h; series mostly up to 28.7 µM
In short: as §1

CP191 = test: as above; details: P. falciparum in erythrocytes, SYBR Green DNA, 72 h; series mostly up to 28.7 µM
In short: as §1

CP192 = test: as above; details: P. falciparum in erythrocytes, SYBR Green DNA, 72 h; series mostly up to 28.7 µM
In short: as §1

CP194 = test: as above; details: P. falciparum in erythrocytes, SYBR Green DNA, 72 h; series mostly up to 28.7 µM
In short: as §1

CP201 = test: as above; details: P. falciparum in erythrocytes, SYBR Green DNA, 72 h; series mostly up to 28.7 µM
In short: as §1

CP203 = test: as above; details: P. falciparum in erythrocytes, SYBR Green DNA, 72 h; series mostly up to 28.7 µM
In short: as §1

CP211 = test: as above; details: P. falciparum in erythrocytes, SYBR Green DNA, 72 h; series mostly up to 28.7 µM
In short: as §1

CP215 = test: as above; details: P. falciparum in erythrocytes, SYBR Green DNA, 72 h; series mostly up to 28.7 µM
In short: as §1

CP217 = test: as above; details: P. falciparum in erythrocytes, SYBR Green DNA, 72 h; series mostly up to 28.7 µM
In short: as §1

CP237 = test: as above; details: P. falciparum in erythrocytes, SYBR Green DNA, 72 h; series mostly up to 28.7 µM
In short: as §1

CP238 = test: as above; details: P. falciparum in erythrocytes, SYBR Green DNA, 72 h; series mostly up to 28.7 µM
In short: as §1

CP247 = test: as above; details: P. falciparum in erythrocytes, SYBR Green DNA, 72 h; series mostly up to 28.7 µM
In short: as §1

[2] = at 28.7 µM (top of the series), parasite line A
[3] = at 28.7 µM (top of the series), parasite line B

CC(=O)N=c1sc(S(N)(=O)=O)nn1C
inactive: activity, negative = inhibition ([1]; at 12.8 µM (top of the series), parasite line A) -0.509% | activity, negative = inhibition ([1]; at 12.8 µM (top of the series), parasite line B) -5.64% | Potency (3D7) | Potency (7G8) | Potency (AA1029) | Potency (AS120) | Potency (ATS189) | Potency (ATS95) | Potency (C2A) | Potency (CP185) | Potency (CP191) | Potency (CP192) | Potency (CP194) | Potency (CP201) | Potency (CP203) | Potency (CP211) | Potency (CP215) | Potency (CP217) | Potency (CP237) | Potency (CP238) | Potency (CP247)

S=C=Nc1ccc(N=C=S)cc1
inactive: activity, negative = inhibition [1, 2] 10.9% | activity, negative = inhibition [1, 3] 0.756% | Potency (3D7) | Potency (7G8) | Potency (AA1029) | Potency (AS120) | Potency (ATS189) | Potency (ATS95) | Potency (C2A) | Potency (CP185) | Potency (CP191) | Potency (CP192) | Potency (CP194) | Potency (CP201) | Potency (CP203) | Potency (CP211) | Potency (CP215) | Potency (CP217) | Potency (CP237) | Potency (CP238) | Potency (CP247)

CC(C)c1nc(N(C)S(C)(=O)=O)nc(-c2ccc(F)cc2)c1/C=C/C(O)CC(O)CC(=O)O (configuration not stated)
inactive: activity, negative = inhibition [1, 2] 3.93% | activity, negative = inhibition [1, 3] -1.83% | Potency (3D7) | Potency (7G8) | Potency (AA1029) | Potency (AS120) | Potency (ATS189) | Potency (ATS95) | Potency (C2A) | Potency (CP185) | Potency (CP191) | Potency (CP192) | Potency (CP194) | Potency (CP201) | Potency (CP203) | Potency (CP211) | Potency (CP215) | Potency (CP217) | Potency (CP237) | Potency (CP238) | Potency (CP247)

O=S(=O)(O)CCCS(=O)(=O)O
inactive: activity, negative = inhibition [1, 2] -6.14% | activity, negative = inhibition [1, 3] 2.06% | Potency (3D7) | Potency (7G8) | Potency (AA1029) | Potency (AS120) | Potency (ATS189) | Potency (ATS95) | Potency (C2A) | Potency (CP185) | Potency (CP191) | Potency (CP192) | Potency (CP194) | Potency (CP201) | Potency (CP203) | Potency (CP211) | Potency (CP215) | Potency (CP217) | Potency (CP237) | Potency (CP238) | Potency (CP247)

COC1=C(OC)C(=O)C(C/C=C(\C)CC/C=C(\C)CC/C=C(\C)CC/C=C(\C)CC/C=C(\C)CC/C=C(\C)CC/C=C(\C)CC/C=C(\C)CC/C=C(\C)CCC=C(C)C)=C(C)C1=O
inactive: activity, negative = inhibition [1, 2] -2.4% | activity, negative = inhibition [1, 3] 5.89% | Potency (3D7) | Potency (7G8) | Potency (AA1029) | Potency (AS120) | Potency (ATS189) | Potency (ATS95) | Potency (C2A) | Potency (CP185) | Potency (CP191) | Potency (CP192) | Potency (CP194) | Potency (CP201) | Potency (CP203) | Potency (CP211) | Potency (CP215) | Potency (CP217) | Potency (CP237) | Potency (CP238) | Potency (CP247)

Cc1ccc(C(C)(C)c2ccc(C)cc2)cc1
inactive: activity, negative = inhibition [1, 2] 2.11% | activity, negative = inhibition [1, 3] -1.44% | Potency (3D7) | Potency (7G8) | Potency (AA1029) | Potency (AS120) | Potency (ATS189) | Potency (ATS95) | Potency (C2A) | Potency (CP185) | Potency (CP191) | Potency (CP192) | Potency (CP194) | Potency (CP201) | Potency (CP203) | Potency (CP211) | Potency (CP215) | Potency (CP217) | Potency (CP237) | Potency (CP238) | Potency (CP247)

O=C(O)COc1ccccc1/C=N/NC(=O)c1ccncc1
inactive: activity, negative = inhibition [1, 2] 7.51% | activity, negative = inhibition [1, 3] 0.92% | Potency (3D7) | Potency (7G8) | Potency (AA1029) | Potency (AS120) | Potency (ATS189) | Potency (ATS95) | Potency (C2A) | Potency (CP185) | Potency (CP191) | Potency (CP192) | Potency (CP194) | Potency (CP201) | Potency (CP203) | Potency (CP211) | Potency (CP215) | Potency (CP217) | Potency (CP237) | Potency (CP238) | Potency (CP247)

O=C1[O][Bi][O]c2ccccc21
inactive: activity, negative = inhibition [1, 2] 7.71% | activity, negative = inhibition [1, 3] 1.44% | Potency (3D7) | Potency (7G8) | Potency (AA1029) | Potency (AS120) | Potency (ATS189) | Potency (ATS95) | Potency (C2A) | Potency (CP185) | Potency (CP191) | Potency (CP192) | Potency (CP194) | Potency (CP201) | Potency (CP203) | Potency (CP211) | Potency (CP215) | Potency (CP217) | Potency (CP237) | Potency (CP238) | Potency (CP247)

CC(C)CCCC(C)NC(C)C (configuration not stated)
inactive: activity, negative = inhibition [1, 2] -16.1% | activity, negative = inhibition [1, 3] -1.21% | Potency (3D7) | Potency (7G8) | Potency (AA1029) | Potency (AS120) | Potency (ATS189) | Potency (ATS95) | Potency (C2A) | Potency (CP185) | Potency (CP191) | Potency (CP192) | Potency (CP194) | Potency (CP201) | Potency (CP203) | Potency (CP211) | Potency (CP215) | Potency (CP217) | Potency (CP237) | Potency (CP238) | Potency (CP247)

O=P(O)(O)OP(=O)(O)OP(=O)(O)O
inactive: activity, negative = inhibition [1, 2] -4.84% | activity, negative = inhibition [1, 3] 8.54% | Potency (3D7) | Potency (7G8) | Potency (AA1029) | Potency (AS120) | Potency (ATS189) | Potency (ATS95) | Potency (C2A) | Potency (CP185) | Potency (CP191) | Potency (CP192) | Potency (CP194) | Potency (CP201) | Potency (CP203) | Potency (CP211) | Potency (CP215) | Potency (CP217) | Potency (CP237) | Potency (CP238) | Potency (CP247)

CC1=CCC2CC1C2(C)C (configuration not stated)
inactive: activity, negative = inhibition [1, 2] 10.5% | activity, negative = inhibition [1, 3] 12.9% | Potency (3D7) | Potency (7G8) | Potency (AA1029) | Potency (AS120) | Potency (ATS189) | Potency (ATS95) | Potency (C2A) | Potency (CP185) | Potency (CP191) | Potency (CP192) | Potency (CP194) | Potency (CP201) | Potency (CP203) | Potency (CP211) | Potency (CP215) | Potency (CP217) | Potency (CP237) | Potency (CP238) | Potency (CP247)

CC(C)[C@H](N)C(=O)OCC(CO)OCn1cnc2c(=O)[nH]c(N)nc21 (some centres not stated)
inactive: activity, negative = inhibition [1, 2] 14.7% | activity, negative = inhibition [1, 3] 6.07% | Potency (3D7) | Potency (7G8) | Potency (AA1029) | Potency (AS120) | Potency (ATS189) | Potency (ATS95) | Potency (C2A) | Potency (CP185) | Potency (CP191) | Potency (CP192) | Potency (CP194) | Potency (CP201) | Potency (CP203) | Potency (CP211) | Potency (CP215) | Potency (CP217) | Potency (CP237) | Potency (CP238) | Potency (CP247)
